Screening results: PubChem, National Center for Advancing Translational Sciences (NCATS)
Hits are enriched below; roughly 2.4% of the tested compounds scored in any of these assays.
D2 ag-1 – activates the human D2 dopamine receptor. DiscoveRx PathHunter D2 beta-arrestin, luminescence, 90 min; 100% = 57 uM dopamine signal. actives 0.084% (n = 360,000). P14416. activation, % (test concentration not listed); in the data active = activation above about 40%; inconclusive = between about 15% and that limit
Target sequence (P14416 whole entry, looked up): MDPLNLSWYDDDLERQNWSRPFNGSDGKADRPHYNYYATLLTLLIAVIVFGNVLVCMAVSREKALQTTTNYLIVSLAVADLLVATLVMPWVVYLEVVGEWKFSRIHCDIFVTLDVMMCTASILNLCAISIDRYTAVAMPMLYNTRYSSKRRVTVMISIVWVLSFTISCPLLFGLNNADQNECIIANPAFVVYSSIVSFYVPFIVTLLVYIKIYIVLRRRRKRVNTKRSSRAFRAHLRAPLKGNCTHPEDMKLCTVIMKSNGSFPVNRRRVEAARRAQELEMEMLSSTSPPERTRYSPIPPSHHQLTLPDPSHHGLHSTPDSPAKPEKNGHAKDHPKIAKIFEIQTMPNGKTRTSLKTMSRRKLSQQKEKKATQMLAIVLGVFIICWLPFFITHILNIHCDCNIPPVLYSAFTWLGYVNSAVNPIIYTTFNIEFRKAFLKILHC
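Agonist mode: compounds alone added to overnight-plated D2 PathHunter cells for 90 min at 37 C, with 57 uM final dopamine (EC100) defining full response. Beta-arrestin recruitment detected by chemiluminescent reagent, read after 1 h at ambient temperature.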
D2 PAM-1 – potentiates the human D2 dopamine receptor allosterically; P14416; DiscoveRx D2 beta-arrestin cells, luminescence, 90 min; 100% = 57 uM dopamine signal; potentiation, % (concentration not given with the values); actives 0.23% (n = 360,000); AID 624464; in the data active = potentiation above about 50%; inconclusive = mostly about 30% to 49%
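PathHunter D2 cells, attached overnight at 37 deg C, received compound in DMSO plus dopamine at EC20 (50 nM final) for 90 min at 37 deg C. Beta-arrestin recruitment was read as luminescence after 1 h with detection reagent at ambient temperature.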
D2 antag – D2 dopamine receptor (human) antagonism; HEK293 TREx D2 cells, calcium flux, dopamine EC80; inhibition, % at 10 µM; actives 2% (n = 340,000); AID 485344; in the data active = inhibition above about 30%; inactive = below that, where a call was filed
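Overnight-induced (tetracycline, 30 C) HEK293 T-REx cells carrying force-coupled D2 receive a no-wash calcium dye, then compound, then EC80 dopamine at 180 s; signals are read kinetically throughout.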
D2 PAM-2 – D2 dopamine receptor (human) potentiation | actives 0.34% (n = 340,000) | HEK293 T-REx D2, calcium flux, EC20 dopamine potentiation | AID 485347 | P14416 | potentiation, % at 10 µM;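 active = potentiation over 3 SD above the plate norm, cut at about 30% in these data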
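Primary screen. Calcium kinetics in induced HEK293 T-REx D2 cells: compound pre-addition 180 s, EC20 dopamine, 180 s more.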
D2 ag-2 – activates the human D2 dopamine receptor; actives 0.53% (n = 340,000); HEK293 T-REx D2 cells, calcium flux agonist mode; activation, % at 2 µM; P14416;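 active = activation over 3 SD above normal in the single-dose calcium agonist read, cut at about 30% in these data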
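Calcium-flux readout, 1 cycle/sec over 180 s following compound pin transfer, in inducible HEK293 Trex D2 cells (force-coupled); dopamine controls included. Positive calcium responses during this window marked compounds as potential agonists.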
Of the large screens only hits and unclear results are named; the others gave an inactive call.

CN(C)CCOC(c1ccccc1)c1ccccc1	none
COc1ccccc1NC(=O)c1nnn(CC(=O)Nc2cccc(SC)c2)c1N	D2 PAM-2 35
CCCCCCC(C)NC(=S)Nc1cc(S(=O)(=O)N(C)C)ccc1C (centres undefined)	D2 antag 92
CC1OC(OC2C(OC3C(O[C@H]4CC[C@]5(C)C6C=C[C@]78OC[C@@]9(CC[C@@H](C)[C@H](C)C97)[C@H](O)C[C@@]8(C)[C@]6(C)CC[C@H]5C4(C)C)OC(C)C(O)C3O)OC(CO)C(O)C2O)C(O)C(O)C1O (some centres undefined)	D2 antag 32, D2 ag-2 43 (no result: D2 ag-1, D2 PAM-1)
COC(=O)c1ccc(NC(=O)CSc2nnnn2C2CCCCC2)cc1	D2 antag 41.7
O=C(CN1C(=O)COc2ccc(S(=O)(=O)N3CCCC3)cc21)N1CCN(c2cccc(C(F)(F)F)c2)CC1	none (no result: D2 ag-1, D2 PAM-1, D2 antag, D2 ag-2)
CC(=O)N(Cc1c(C#N)c2ccccc2n1C)c1ccccc1	none
COc1ccc(N2CCN(S(=O)(=O)c3ccc4c(c3)CC(C)N4C(C)=O)CC2)cc1 (centres undefined)	none (no result: D2 ag-1, D2 PAM-1, D2 antag)
COC(=O)c1ccc(NC(=S)Nc2ccc(O)cc2)cc1	none
O=C(Cc1ccccc1)c1c[nH]c(C(=O)O)c1	none
O=C(CN1CCN(c2ccccn2)CC1)Nc1ccc(F)cc1	none
Cc1c(/C=N\NC(=O)C2COc3ccc(C(C)(C)C)cc3O2)c2ccccc2n1C (centres undefined)	D2 ag-1 44.8, D2 PAM-1 118.0, D2 antag 58.0
Cc1ccc2nc(-c3ccc(Cl)c(NC(=O)COc4cccc(C)c4C)c3)oc2c1	none (no result: D2 ag-1, D2 PAM-1, D2 antag)
COc1ccccc1NC(=O)C1=C(C)Nc2ncnn2C1c1ccc[nH]1 (centres undefined)	none (no result: D2 ag-1, D2 PAM-1, D2 antag)
COc1ccccc1C/C(N)=N/OC(=O)c1cccs1	D2 ag-1 inconclusive, D2 PAM-1 53
O=C(CNC(=O)c1cccs1)N/N=C/c1c(F)cccc1Cl	D2 antag 31
Cn1c(CN2CCOCC2)c(C#N)c2ccccc21	none
CCc1ccc(OCc2n[nH]c(=S)n2C(C)CCCC(C)C)cc1 (centres undefined)	D2 antag 48
COc1ccc(CNC(=O)C2CCN(S(=O)(=O)c3ccc(F)cc3)CC2)cc1	none (no result: D2 ag-1, D2 PAM-1, D2 antag)
CCOC(=O)c1c(C)[nH]c(C(=O)Cn2c(=O)oc3ccccc32)c1C	none
COCCN(C(=O)C1=COCCO1)c1c(N)n(Cc2ccccc2)c(=O)[nH]c1=O	none
CCOC(=O)CSc1nnc(-c2cccs2)n1-c1ccccc1	D2 PAM-2 32
O=C(C1CCN(c2ncnc3c2nc2n3CCCCC2)CC1)N1CCCCC1	D2 ag-2 34.8
Cc1ccc(S(=O)(=O)N/N=C\c2ccc([N+](=O)[O-])o2)cc1	none
COc1cccc(OC)c1OCCCCN1CCC(Cc2ccccc2)CC1	D2 antag 76
C=CCN1C(=O)/C(=C/C=C2/N(CC)c3ccc(S(=O)(=O)N(C)C)cc3N2CC)SC1=S	D2 ag-2 52
COc1ccccc1CO/N=C/NC(=O)c1c(OC)ccnc1Oc1ccc(F)cc1	D2 antag 37.0
CCOC(=O)CNc1ccc2c(c1)OCO2	D2 antag 39.9 (no result: D2 PAM-2)
COc1ccc(C(=O)NCC(c2ccco2)S(=O)(=O)c2cccs2)cc1 (centres undefined)	none (no result: D2 ag-1, D2 PAM-1, D2 antag)
CCOc1ccc(C2c3[nH]c4ccccc4c3CCN2C(=O)CCc2ccccc2)cc1 (centres undefined)	none (no result: D2 ag-1, D2 PAM-1, D2 antag)
Nc1c(C(=O)c2ccccc2)sc2nsc(SCCN3CCCC3)c12	D2 ag-2 37
O=C(NCCc1ccccc1)c1ccc(-c2ccccc2Cl)o1	D2 antag 30
CCOC(=O)C1=C(COC(=O)COc2ccc(Br)cc2)NC(=O)NC1C (centres undefined)	D2 antag 83
COc1cc(C(=O)NCC(c2ccc3c(c2)OCO3)N2CCOCC2)cc(OC)c1OC (centres undefined)	none (no result: D2 ag-1, D2 PAM-1, D2 antag)
CCC(=O)Nc1nc2ccc(NC(=O)c3cc(OC)c(OC)c(OC)c3)cc2s1	D2 PAM-2 31
O=C(NCCc1ccc(Cl)cc1)C(=O)NCC(c1ccco1)S(=O)(=O)c1ccc(Cl)cc1 (centres undefined)	none (no result: D2 ag-1, D2 PAM-1, D2 antag)
CCC(c1nnnn1C1CCCC1)N1CCN(c2ccccc2F)CC1 (centres undefined)	none
Cc1ccc(-n2[nH]c(C)c(C=Nc3ccc(S(=O)(=O)Nc4nc(C)cc(C)n4)cc3)c2=O)c(C)c1	none
Brc1ccc(Oc2nnnn2-c2ccccc2)cc1	D2 antag 45
Cc1ccc(S(=O)(=O)N(C)C)cc1NC(=O)CCCNC(=O)c1ccc(Cl)cc1	D2 antag 41
CCC1CCCCN1C(=O)CCS(=O)(=O)c1cc2c(cc1C)NC(=O)CO2 (centres undefined)	none (no result: D2 ag-1, D2 PAM-1, D2 antag)
Cc1cccc(NC(=O)C(c2ccccc2)N2Cc3ccccc3C2=O)c1C (centres undefined)	none (no result: D2 ag-1, D2 PAM-1, D2 antag)
Cc1cccc(CS(=O)(=O)Cc2ccc(C(=O)NCc3cccnc3)o2)c1	D2 antag 33 (no result: D2 PAM-2)
O=C(O)c1ccc(-c2ccc(/C=N/Nc3ccc([N+](=O)[O-])cc3)o2)cc1	D2 ag-2 53.8
CCc1nc(N2CCOCC2)c(C#N)c2c1COC(C)(C)C2	none
Cc1ccc(CNC(=O)CN2C(=O)C3(SCC(=O)N3c3cc(C)cc(C)c3)c3ccccc32)cc1 (centres undefined)	none (no result: D2 ag-1, D2 PAM-1, D2 antag, D2 ag-2)
N#Cc1cc(C(=O)c2cc(F)ccc2O)cn(-c2nccs2)c1=O	D2 antag 34.2, D2 ag-2 116.4
CCCNC(=O)c1ccc2c(=O)c(O)c(-c3ccc(F)cc3)[nH]c2c1	none (no result: D2 antag, D2 PAM-2, D2 ag-2)
CSc1cccc(CN2CCN(Cc3ccccc3)C(CCO)C2)c1 (centres undefined)	D2 antag 39
Cc1ccc(N(Cc2cccs2)C(=O)c2ccco2)cc1	none (no result: D2 ag-1, D2 PAM-1, D2 antag, D2 ag-2)
CCc1cc2ccc(C)cc2nc1SCC(=O)c1ccc(NC(C)=O)cc1	none
COc1ccc(CNC(=O)c2ccc3c(c2)N(C)C(=O)C2CCCCN32)cc1OC (centres undefined)	none (no result: D2 ag-1, D2 PAM-1, D2 antag)
CCc1c(C)sc2c1CCN(Cc1cccc(F)c1)C2c1ccccc1 (centres undefined)	none (no result: D2 ag-1, D2 PAM-1, D2 antag)
CCCNC(=O)Cn1c(=O)/c(=C\c2ccc(-c3ccc([N+](=O)[O-])cc3)o2)s/c1=C\C(=O)C(C)(C)C	D2 antag 54, D2 ag-2 93
O=C(NCc1ccccc1C(F)(F)F)C1CC(c2cc(C(F)(F)F)cc(C(F)(F)F)c2)=NO1 (centres undefined)	none
Nc1nn(S(=O)(=O)c2ccccc2)cc1-c1ccc([N+](=O)[O-])cc1	D2 ag-1 inconclusive, D2 PAM-1 73.7
Cc1ccc(-c2nnc(N3CCN(C(=O)CSc4ncn[nH]4)CC3)c3ccccc23)cc1	D2 antag 46.6 (no result: D2 PAM-2)
COc1ccc(NC(=O)c2cc(-c3ccc(F)cc3)no2)cc1OC	none (no result: D2 ag-1, D2 PAM-1, D2 antag)
Cc1ccc(NC(=O)Cn2ncn3c(cc4ccccc43)c2=O)cc1C	none (no result: D2 ag-1, D2 PAM-1, D2 antag)
Cc1ccc(Nc2nnc(SCC(=O)NC3CCS(=O)(=O)C3)s2)c(C)c1 (centres undefined)	D2 antag 39
CCc1ccc(CNC(=O)c2ccc(CS(=O)(=O)Cc3cccc(C)c3)o2)cc1	none (no result: D2 ag-1, D2 PAM-1, D2 antag, D2 PAM-2)
Cc1ccc(OCCOCCN2CCCCC2)c([N+](=O)[O-])c1	none
O=C(Nc1ccc(Cl)c(C(F)(F)F)c1)NC1CC2CCCC(C1)N2Cc1ccccc1 (centres undefined)	D2 antag 48 (no result: D2 PAM-2)
Cc1cc(C)cc(NC(=O)C(=O)NCC(c2cccnc2)N2CCc3ccccc3C2)c1 (centres undefined)	none (no result: D2 ag-1, D2 PAM-1, D2 antag)
Cc1nc(N2CCC(C)CC2)c2nnn(Cc3ccccc3)c2n1	D2 PAM-2 34
